# Only some compounds are listed: those with a hit (about 2% of all), similar ones and a draw of the others.
# Rango-impB inh = inhibitors of Rango-importin beta complex formation | Q14974 | Rango CFP/YFP FRET sensor + importin beta, 45 min | Potency, µM (doses to about 92.2 µM) | 340,000 tested, 0.031% active | AID 540263; calls by dose curve; note: nearly all actives have a fitted effect of over 15% in size
#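 FRET biosensor Rango (snurportin 1 IBB between N-terminal EYFP and C-terminal Cerulean), 50 nM in PBS/1 mM DTT/0.02% Tween-20/0.1% BSA, preincubated 5 min RT with compound; 0.125 microM importin beta added, 45 min RT, CFP/YFP FRET ratio read.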
# ASM inhibitor = inhibitors of human secretory acid sphingomyelinase | P17405 | placental ASM, HMU-PC fluorogenic substrate, 60 min | Potency, µM (top dose mostly 57.5 µM), actives largely listed as inhibitors | 340,000 tested, 0.006% active | AID 504937
# Target sequence (P17405 47-631 limits assumed): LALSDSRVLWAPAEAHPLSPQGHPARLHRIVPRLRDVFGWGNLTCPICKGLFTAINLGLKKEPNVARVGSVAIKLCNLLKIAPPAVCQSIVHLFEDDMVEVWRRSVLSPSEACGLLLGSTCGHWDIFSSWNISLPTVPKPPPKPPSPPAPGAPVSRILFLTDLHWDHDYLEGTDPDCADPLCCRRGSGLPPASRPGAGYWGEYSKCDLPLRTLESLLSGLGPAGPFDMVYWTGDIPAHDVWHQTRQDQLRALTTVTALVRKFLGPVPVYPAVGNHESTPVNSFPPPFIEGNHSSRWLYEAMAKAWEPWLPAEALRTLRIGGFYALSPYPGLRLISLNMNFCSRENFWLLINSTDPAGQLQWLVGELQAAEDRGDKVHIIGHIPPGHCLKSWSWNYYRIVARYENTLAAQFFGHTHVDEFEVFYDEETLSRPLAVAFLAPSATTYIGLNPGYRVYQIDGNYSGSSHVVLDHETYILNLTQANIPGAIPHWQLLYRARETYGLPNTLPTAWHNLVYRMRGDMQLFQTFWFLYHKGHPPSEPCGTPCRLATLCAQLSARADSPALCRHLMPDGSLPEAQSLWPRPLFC
#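 Fluorescence read-out (Ex 386 nm, Em 447 nm) after stopping the reaction at pH 10. Enzyme: ASM from human placenta; substrate HMU-PC0, 9 uM final; 60 min, 37 °C. Compound preincubation 10 min, ambient temperature.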
# aSyn rescue = inhibitors of alpha-synuclein toxicity in yeast | Yeast expressing alpha-synuclein, growth rescue, BacTiter-Glo, 24 h | Potency, µM (doses to about 46.1 µM), actives largely listed as activators | 370,000 tested, 0.14% active; note: nearly all actives have a fitted effect of over 65% in size
#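 Readout is rescue of growth in alpha-synuclein-expressing yeast, so inhibitors of toxicity appear as activators. Growth after 24 hr at 30 deg C in galactose medium is quantified by luminescence.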
# Rango dissoc inh = prevents RanGTP from dissociating the Rango-importin beta complex | O95149+P62826 | Biochemical FRET Rango-importin beta, RanGTP-induced dissociation | Potency, µM (top dose mostly 46.1 µM) | 340,000 tested, 0.071% active | AID 540253; calls by dose curve; note: nearly all actives have a fitted effect of over 45% in size
#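 Compounds preincubate 5 min with complex of recombinant Rango and importin beta in PBS with 1 mM DTT. Ran (0.6 uM) loaded with 2 mM GTP plus 0.2 uM RCC1 starts dissociation; FRET is recorded 45 min later.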
# TDP43 rescue = TDP-43 toxicity inhibition in yeast | TDP-43 expressing yeast growth rescue, BacTiter-Glo, 24 h | Potency, µM (top dose mostly 46.1 µM), most hits filed as activators | 410,000 tested, 1.8% active | AID 652104; note: nearly all actives have a fitted effect of over 50% in size
#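 Luminescence from BacTiter-Glo reports growth of TDP-43-expressing yeast after 24 hr at 30 deg C with compound. Cells were raffinose-pregrown to mid-log, then seeded in galactose medium at OD600=0.02.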
# Abeta rescue = A-beta toxicity reversal in yeast. 410,000 tested, 0.063% active. Potency, µM (doses to about 46.1 µM), usual class: activators. yeast expressing A-beta42, growth rescue, OD600, 48 h; response scale: 0% DMSO, 100% iron-clioquinol control. AID 1347071; note: nearly all actives have a fitted effect of over 55% in size
#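 Yeast growth medium received pinned compounds, then yeast cells expressing toxic A-beta were added; plates incubated at 30 C for 48 hr. Growth read as absorbance at 600 nm, normalized to DMSO and equimolar FeCl3 plus clioquinol controls.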
# Hits are given with their value; 0 = inactive; ? = inconclusive; - = no result shown; ! = not confirmed by another sample; [ ] = remark or other dose. Unless noted, calls come from the whole dose curve; as a rule, active = well fitted curve in the direction sought with a large enough effect; inconclusive = small, poorly fitted or top-dose-only effect, or another doubt; inactive = no such curve, though single readings can be large; an effect the other way counts as inactive or inconclusive.
SMILES,Rango-impB inh,ASM inhibitor,aSyn rescue,Rango dissoc inh,TDP43 rescue,Abeta rescue
COc1ccc(NC(=O)c2cccc(N3CCCS3(=O)=O)c2)c(OC)c1,-,-,-,-,0,0
COc1ccc(/C=N/NC(=O)c2[nH]c3ccc(Br)cc3c2-c2ccccc2)c(C(=O)O)c1OC,0,?,0,0,0,0
COC(=O)c1sccc1-c1ccc(C(=O)Nc2ccccc2)o1,0,0,0,0,13µM,0
Cc1cc2cc(CCNS(=O)(=O)c3ccc(Br)cc3)c(=O)[nH]c2cc1C,-,-,-,-,0,0
COc1ccc(OC)c(-c2nnc(-c3ccc(C)o3)o2)c1,0,0,0,0,13µM,0
COc1ccccc1Nc1nn2c(=O)c3ccc(C(=O)NC4CCCCC4)cc3nc2s1,-,-,0,-,0,0
S=C(NC1CCCCC1)NC1CC2C=CC1C2 (stereo not given),0,0,0,0,0[1.82 µM],11µM
Cc1nc(-c2ccc(S(=O)(=O)N(Cc3ccccc3)C(C)C)cc2)co1,-,-,0,-,0,0
Cn1cnc([N+](=O)[O-])c1S(=O)(=O)Oc1ccccc1,0,0,0,0,13µM,0
CC[N+]1(CC(=O)c2cccs2)CCCCC1,-,-,0,-,-,-
CN(C)S(=O)(=O)Oc1ccsc1C(=O)Nc1ccccc1Cl,0,0,0,0,0,0
COc1ccc(Cl)cc1NC(=O)COC(=O)c1c(-c2ccccc2)noc1C,0,0,0,0,13µM,?
O=C(O)c1ccc(/C=N/Nc2cccc(C(F)(F)F)c2)cc1,?,0,0,0,?,0
COc1ccc(-c2cc(-c3nc4ccccn4c3NCc3ccccc3)ccc2OC)cc1,?,0,0,26µM,0,0
c1ccc(-c2noc(CSc3nnnn3C3CCCCC3)n2)cc1,0,0,0,0,13µM,0
COc1cccc(CCC(=O)N(C)C2CCCN(Cc3ccccc3F)C2)c1 (stereo not given),0,0,0,0,0,0
Cc1cc(Sc2ncnc(N)c2[N+](=O)[O-])ncn1,0,0,0,0,22.4µM,0
CCOC(=O)c1ccc(N/C=C/C(=O)c2ccccc2)cc1,?,0,0,0,0,0
Cc1cccc(NC(=O)Cc2coc3ccc4ccccc4c23)n1,0,0,0,0,11µM,0
CN(C)c1ccc(/C=C2\C=Cc3ccccc32)cc1F,-,-,0,-,-,-
CN1CCc2nc3sc(C(=O)Nc4cccc(C#N)c4)c(N)c3cc2C1,-,-,-,-,18µM,0
COCc1cc(N2CCOCC2)nc(SCc2ccc(Cl)cc2)n1,0,0,0,0,0[0.397 µM],10µM
COCCN=c1scc(-c2ccccc2)n1/N=C/c1c[nH]c2ccccc12,0,0,0,0,11µM,0
CCOC(=O)c1c(-c2ccccc2)nnn1-c1nc(OCC)nc(N2CCCCC2)n1,0,0,0,0,22µM,0
O=[N+]([O-])c1ccc(O)c(/C=N/Nc2ncnc3c2cnn3-c2ccccc2)c1,0,0,0,0,7.9µM,0
SMILES,Rango-impB inh,ASM inhibitor,aSyn rescue,Rango dissoc inh,TDP43 rescue,Abeta rescue
Cc1ccc(/C(N)=N/OC(=O)c2ccc(C)cc2Cl)cc1,0,0,0,0,4µM,0
COc1ccccc1C(=O)NC1CCCCCCC1,0,0,0,0,17.8µM,0
Nc1nn(-c2ccccc2)nc1C(=O)OCc1ccccc1,0,0,0,0,0,0
O=[N+]([O-])c1ccc(N2CCN(C(=S)NC3CCCCC3)CC2)cc1,?,0,0,0,12.6µM,?
Cc1cccn2c(=O)c3cc(C(=O)N4CCCCC4)sc3nc12,0,0,0,0,11µM,0
O=[N+]([O-])c1nn(-c2ccc3c(c2)OCCO3)n(O)c1=NC1CCCCCC1,0,0,0,0,15.8µM,0
COc1ccc(Cl)cc1CC1(C)C(=O)Nc2c(Cl)cccc21 (stereo not given),-,-,0,-,28.2µM,0
COc1cc2c(cc1OC)/C(=C/C(=O)c1ccccc1F)NCC2,?,0,0,?,0,0
Cc1cc(C)cc(OCCn2nnc3ccccc32)c1,0,0,0,0,22.4µM,0
COc1ccc(NC(=O)CN2C(=O)CCn3nc(-c4cccn4C)cc32)cc1Cl,-,-,-,-,0,0
COC(=O)C1=C(C)NC(=O)C1(NC(=O)c1cc(OC)c(OC)c(OC)c1)C(F)(F)F (stereo not given),-,-,-,-,0,0
COc1ccc(C2=CC(=O)C[C@H](c3ccc(F)cc3)C2)c(F)c1F,0,0,0,0,16µM,0
CC(C)(C)CC(=O)Nc1nnc2n1CCS2,-,-,0,-,0,0
CCCCCN(CCCCC)c1ccc(/C=C/c2ccnc3ccccc23)cc1,-,-,0,-,-,-
CCCCOc1ccc(C(=O)N2CCC(c3nc4ccccc4o3)CC2)cc1,-,-,-,-,28.2µM,0
Cc1ccccc1NC(=O)CSc1nc2c(c(=O)n(C)c(=O)n2C)n1Cc1ccccc1F,-,-,-,-,0,0
O=S(=O)(Nc1nc(SCc2ccc(Cl)cc2)n[nH]1)c1ccc(F)cc1,0,0,0,0,20µM,?
COc1ccc(C(=O)NNC(=S)NC(=O)/C=C/c2cccs2)cc1,0,0,7.1µM,0,?,8.9µM
O=C(c1ccc(Cl)cc1)N1CCN(C(=O)c2ccco2)CC1,0,0,0,0,0,0
O=C(OCc1nnc(-c2ccc(Cl)cc2)o1)c1ccc(O)cc1,0,0,0,0,0,0
Cc1ccc(C(=O)CCS(=O)(=O)c2ccc(Br)cc2)cc1,0,0,0,0,0,0
COc1ccccc1NC(=O)CSc1ccc(-c2ccccn2)nn1,0,0,0,0,22µM,?
O=C(c1ccc(COc2c(F)c(F)cc(F)c2F)o1)N1CCN(c2ccccc2)CC1,0,0,0,0,22µM,0
CN(C)c1ccc(N=Cc2ccnc3ccccc23)cc1,-,-,0,-,-,-
CNc1ccc(/C=C2\C=Cc3ccccc32)cc1Br,-,-,0,-,-,-
CCOc1ccc(-n2c(C)nc3cc(C(=O)NC4CCCC4)ccc32)cc1,-,-,-,-,0,0
